From PubChem BioAssay AID504434 (National Center for Advancing Translational Sciences (NCATS), 2011)
Values without a mark were called inactive. Active and inactive are the calls of the source. The call rests on the fitted dose curve; in most records, active means well fitted curve in the direction sought with a large enough effect; inconclusive means small, poorly fitted or top-dose-only effect, or effect the other way, or another doubt; inactive means no such curve, though single readings can be large or run the other way.

assay: Secondary Assay for lipid storage modulators: AML12 cell LDSA assay for probe SAR; conditions: AML12 lipid droplet accumulation, BODIPY 493/503 imaging, oleate; series mostly up to 46.1 µM; activity change, negative = inhibition: at the top concentration
Text: NIH Molecular Libraries Probe Production Centers Network [MLPCN] NIH Chemical Genomics Center [NCGC] MLPCN Grant: 1 R03 MH085686-01 Assay Submitter (PI): Beller, Mathias; Max-Planck-Institut fur Biophysikalische Chemie NCGC Assay Overview: Storing lipids as a reservoir for energy or the anabolism of elementary metabolites is a common feature of probably all cells and is conserved from bacteria to humans. The universal cellular lipid storage organelle is the so-called lipid storage droplet (LD). Although ubiquitous, LDs share a simple structure composed of a hydrophobic core that harbors the storage lipids, which is shielded by a droplet-specific phospholipid monolayer to which proteins are attached. The current model of LD biogenesis involves an incorporation of the lipid core into the membrane leaflets of the endoplasmic reticulum (ER) followed by a subsequent budding-like maturation of a LD, which ultimately pinches off. Once released, LD volume can increase by localized lipogenesis or fusion of existing droplet. Storage lipids are re-mobilized enzymatically by lipase activity. Lipase regulation in the adipocyte is heavily studied and involves multiple components including catecholamine signaling, the LD-associated proteins Perilipin and comparative gene identification (CGI-58) and at least two lipases named hormone sensitive lipase (HSL) and adipocyte triglyceride lipase (ATGL). LD regulation outside of the adipocyte is poorly understood and only few components are known. However, there is an urgent need to learn more about ectopic fat depots as mislocalized storage of lipids, for example in the liver or muscle, is an eminent health problem associated with insulin resistance or the metabolic syndrome.
NCGC Assay Protocol Summary: The assay was performed with AML12 cells, using an oleic acid feeding protocol similar to the S3 assay. We dispensed 4 uL of cells to give 700 cells/well into Greiner bio-one 1,536-well plates (black walled, clear bottom). Triacsin C (Sigma-Aldrich T-4540), an inhibitor of long-chain fatty acyl CoA synthetase that blocks synthesis of triglycerides, was used as a positive control for lipid under-storage using a final concentration of 20 uM. The orexin antagonist, SB408124 - previously identified to stimulate lipid over-storage, was used as a positive control for lipid over-storage using a final concentration of 20 uM. A total of 23 nL of compound solution of different concentrations were transferred to the assay plates using a Kalypsys pin tool equipped with a 1,536-pin array containing 10-nL slotted pins (FP1S10, 0.457-mm diameter, 50.8 mm long; V&P Scientific). One microliter of oleic acid was added (400 uM final concentration), and the plate was lidded with stainless steel rubber gasket lined lids containing pinholes. After 18-24 h incubation at […] and 95% humidity, 4 uL of the dyes BODIPY 493/503 (Molecular Probes) and the Cell Tracker Red CMTPX dye (Molecular Probes) were added to the wells to stain lipid droplets and enumerate cell number, respectively. Fluorescence was detected by excitation of the fluorophores with a 488-nm laser on an Acumen Explorer (TTP Lab Tech). The total intensity in channel 2 (500-530 nm) reflected lipid droplet accumulation. Cells were detected using channel 3 (575-640 nm) with 5-um width and 100-um depth filters. The ratio of the number of objects in PMT channel 2 over the number of objects in PMT channel 3 was also calculated. Percent activity was computed relative to an internal control (100% inhibited lipid droplet deposition due to the presence of 20 uM Triacsin C), which was added to 32 wells/plate.

Row | SMILES | activity change, negative = inhibition | Potency
1 | O=C(NC1CCCc2c1cnn2-c1ccc(F)cc1F)C1CCCCC1 (stereo not given) | 5.26% | –
2 | CCOC(=O)C1CCN(C(=O)C(C)(C)NC(=O)Nc2ccc(OC)c(Cl)c2)CC1 | -44.8% | –
3 | Cc1ccc(C)c(-c2csc(NC(=O)CSc3nnc(Nc4ccc(OC(F)(F)F)cc4)s3)n2)c1 | 15.7% | –
4 | Cc1ccc(-c2cnc(SCC(=O)Nc3nccs3)n2Cc2ccco2)cc1 | -10.1% | –
5 | COc1ccc(-c2cnc(SCC(=O)Nc3nc(C)cs3)n2-c2ccccc2)cc1 | 15.2% | –
6 | O=C(CSc1nnc(NCc2ccccc2)s1)Nc1nc(-c2ccc(F)c(F)c2)cs1 | 30% | –
7 | COc1ccccc1NC(=S)N1CCN(c2cc(Cl)ccc2C)CC1 | -20% | –
8 | CCn1c(C(=O)NCCc2ccc(OC)c(OC)c2)cc2sccc21 | -25% | –
9 | Cc1ccc(-c2cnc(SCC(=O)Nc3nc(C)cs3)n2Cc2ccco2)cc1 | -24.1% | –
10 | CCOC(=O)C1CCN(C(=O)C(C)(C)NC(=O)Nc2ccc(N)cc2)CC1 | -8.33% | –
11 | COc1ccc(NC(=S)N2CCN(c3cccc(Cl)c3)CC2)c(OC)c1 | 15.7% | –
12 | O=C(NC1CCCc2c1cnn2-c1ccc(F)cc1F)c1cccc(=O)[nH]1 (stereo not given) | -22.4% | –
13 | CCOC(=O)C1CCN(C(=O)C(C)(C)NC(=O)Nc2ccc3sccc3c2)CC1 | -34.8% | –
14 | COc1ccc(-c2cnc(SCC(=O)Nc3nc(C)cs3)n2Cc2ccco2)cc1 | -16.5% [at 30.7 µM] | –
15 | COc1ccc(Cl)cc1NC(=S)N1CCN(c2ccccc2)CC1 | -22.9% | –
16 | Cc1cccc(-c2ccc3ncnc(NCc4cccc(F)c4)c3c2)c1 | -19.7% | –
17 | COc1ccc(Cl)cc1NC(=S)N1CCN(c2ccccc2F)CC1 | 42.9% | –
18 | COc1ccc(CCNC(=O)c2cc3sc(C)cc3n2C)cc1OC | 8.57% | –
19 | CC(C)(C)n1ncc2c(=O)n(Cc3ccc(-c4ccccc4C#N)cc3)cnc21 | 1.32% | –
20 | O=C(NC1CCCc2c1cnn2-c1ccccc1F)c1ccc2ncccc2c1 (stereo not given) | 12.9% | –

Row | SMILES | activity change, negative = inhibition | Potency
21 | CCn1c(-c2ccc(C)cc2)cnc1SCC(=O)Nc1nc(C)cs1 | -8.86% | –
22 | S=C(Nc1cc(Cl)ccc1Oc1ccccc1)N1CCN(c2ncccn2)CC1 | 10% | –
23 | CCOc1ccc(CCNC(=O)c2cc3sccc3n2C)cc1OCC | -27.6% | –
24 | CC1=C(C(=O)NC2CCCc3c2cnn3-c2ccc(F)cc2F)OCCO1 (stereo not given) | -10.5% | –
25 | CCOC(=O)C1CCN(C(=O)C(C)(C)NC(=O)Nc2ccc3ccccc3c2)CC1 | -61.8% | –
26 | Cc1sc(NC(=O)Cc2cccs2)nc1-c1ccccc1 | -27.1% | –
27 | CCOC(=O)C1CCN(C(=O)C(C)(C)NC(=O)Nc2cccc(C(=O)OC)c2)CC1 | -29.2% | –
28 | COc1ccc(Cl)cc1NC(=S)N1CCN(c2ccc(F)cc2)CC1 | -21.4% | –
29 | CCOc1ccc(CCNC(=O)c2cc3sccc3[nH]2)cc1OCC | -1.32% | –
30 | COc1cccc(-n2ncc3c2CCCC3NC(=O)c2ccccn2)c1 (stereo not given) | – | 44.5 nM [inconclusive] (active)
31 | COCCn1c(-c2ccc(C)cc2)cnc1SCC(=O)Nc1nc(C)cs1 | -34.2% | –
32 | O=C(Nc1cccc2nn(-c3ccc(F)cc3)cc12)c1ccccn1 | -9.21% | –
33 | CCOC(=O)C1CCN(C(=O)C(C)(C)NC(=O)Nc2ccc([N+](=O)[O-])cc2)CC1 | -39.6% | –
34 | CCOc1ccc(NC(=O)NC2(C(=O)N3CCCCC3)CCCCC2)cc1 | -27.8% | –
35 | O=C(NC1CCCc2c1cnn2-c1ccc(F)cc1F)c1ccccc1 (stereo not given) | -7.89% | –
36 | O=C(NC1CCCc2c1cnn2-c1ccc(F)cc1F)c1cccs1 (stereo not given) | -23.7% | –
37 | O=C(NC1CCCc2c1cnn2-c1ccc(F)cc1F)c1cccc(F)c1F (stereo not given) | -1.43% | –
38 | O=C(Cc1cccs1)Nc1nc(-c2ccncc2)cs1 | 10% | –
39 | O=C(CSc1nnc(NCc2ccccc2)s1)Nc1nc(-c2cccc(Br)c2)cs1 | 18.6% | –
40 | O=C(NC1CCCc2c1cnn2-c1cc(F)cc(F)c1)c1cccc2nccnc12 (stereo not given) | -45.6% [at 30.7 µM] | –
